# Experiments:
# Experiment in all cases: PBM binding z-score (relative to random genomic background probes); higher = stronger binding; sequences stand for … in GC…GCGATTGACAGCGTAGAATGAAGG
# [1] = tested on: RARb homodimer (NR concentration 270 nM)
# Procedure, shortened: (§1)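 Binding z-scores take random background probes as their reference. They come from custom Agilent 4×180K protein-binding microarrays incubated 1 h with ligand-free nuclear receptor dimers, with antibodies against each partner (one per run) detecting binding. Scanned fluorescence was regression-normalized.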
# [2] = tested on: RARg:RXRa (NR concentration 270 nM, RXRa partner concentration 90 nM)
# Procedure, shortened: as §1
# [3] = tested on: RARg homodimer (NR concentration 270 nM)
# Procedure, shortened: as §1
# [4] = tested on: RXRa DBDmut IVT, anti-RXR (DBD mutation: RXRa K156A/R161A, NR concentration 90 nM)
# Procedure, shortened: as §1
# [5] = tested on: RXRa homodimer (NR concentration 180 nM)
# Procedure, shortened: as §1
# [6] = tested on: THRa:RXRa (NR concentration 90 nM, RXRa partner concentration 90 nM)
# Procedure, shortened: as §1
# [7] = tested on: THRa homodimer (NR concentration 90 nM)
# Procedure, shortened: as §1
# [8] = tested on: VDR homodimer (NR concentration 270 nM)
# Procedure, shortened: as §1
Sequence,PBM binding z-score [1],PBM binding z-score [2],PBM binding z-score [3],PBM binding z-score [4],PBM binding z-score [5],PBM binding z-score [6],PBM binding z-score [7],PBM binding z-score [8]
GGAACGAGGGCTAGTTGATAGCAGAGTTTGATGG,-0.317,-0.308,-0.0732,0.278,-0.467,-0.749,-1.03,-0.367
CAAACTAGGTCCCAGAGGTCAAAGTCCGTGCGTA,4.35,5.07,4.38,2.04,5.62,3.67,1.58,3.87
CTGACTGGGGCAGAAAGGTTACCATACCATCCGG,2.57,2.08,1.66,-0.154,1.88,1.34,-0.00368,0.339
ATCTATAGGTAAAGATAGTTCAGTGAATGCAAAT,1.07,0.887,0.972,0.0561,0.775,0.89,0.0462,0.507
TCTTGTAGATCAAAGGTTGAGAAAGCCGAAGCCT,0.0942,0.326,-0.192,0.518,1.08,0.142,-0.747,-0.223
CCTTACGGGTCACTCCAGGTTATAGAATCGGAGT,3.06,4.57,4.54,1.91,4.61,5.18,0.576,1.39
TCTAGTTGCTCACGGAGGTCACACACGACGGGTA,4.16,4.02,3.73,1.11,4.32,3.46,2.22,2.06
GGAAAGAGGGCAAAGTTGATAGCATCTGTCGACG,1.93,2.84,2.38,1.85,2.81,1.08,0.0442,1.18
TAGCCTAGGTTATTCAGGGGCCAGTATAGAAAGC,0.985,3.15,0.714,-0.074,0.459,1.93,-0.239,-0.459
CGTCCAAGGTCATCAGGTCAGTGAAAGCGACGTG,5.08,6.56,6.99,4.23,6.63,4.34,3.86,3.8
CCTAGTTAGTCAGGAGGTCACACACCGGATATGA,4.28,4.25,3.72,1.38,4.86,3.74,2.73,3.01
CGGACTAGGTCAGAACAGGACAGTGAAGGATGAT,1.79,2.4,2.97,0.496,1.15,3.38,0.402,-0.0539
ATTCAAAGTTCAGGACGAGGTAACGTAAAGCACG,3.31,4.56,4.73,2.99,3.08,3.82,2.01,2.3
TCTCGGAGGACACGAAGGTCTGAGCTTTCCAGAG,0.657,0.331,1.01,0.323,-0.0356,1.12,0.262,-0.384
CCTAGTAGGCCAATCTGGGTCACTCAAGGCTTGA,2.52,1.43,1.67,-0.0412,0.813,3.89,0.525,-0.107
CGAACCAGGGCATGAGTTGATAGCAAATGCCGAT,0.207,0.644,0.753,0.293,0.492,0.518,-0.382,0.429
ATCTCTAGGTAAGACTCAGTCCAGTGAAGAACGC,0.112,0.208,0.132,0.459,0.144,0.31,0.282,0.336
AGTATTAGTTGAGACGAGGGCAACCGATAGGTTG,1.37,0.642,0.922,0.464,0.65,2.68,0.356,1.53
CGAACTAGGTCAAGGACAGTCAATCTCCGCACGC,3.32,3.79,4.63,1.46,2.57,3.19,1.96,0.563

Sequence,PBM binding z-score [1],PBM binding z-score [2],PBM binding z-score [3],PBM binding z-score [4],PBM binding z-score [5],PBM binding z-score [6],PBM binding z-score [7],PBM binding z-score [8]
ACTTACGGGTCAACGAGGTAATAGCACGCGTATA,3.07,5.4,5.19,2.15,6.11,4,0.859,1.79
AATTACGGGTCAACGAGGTTATAGCACGCGTATA,3.63,5.71,4.88,2.47,6.2,4.18,1.16,4.13
TTACCAAGGCGAAAGGTCGTTGATGCACGCCTTG,1.7,2.04,1.11,0.253,2.66,1.44,-0.366,1.13
AGTATGAGGTTAAGATCAGGGAAACAGAATACAT,1.09,2.13,1.66,0.674,2.42,2.63,0.96,0.755
ATATGTCGGTTAGCTGGGGTCATTCAGACTAGGC,3.58,3.65,2.68,1.59,5.28,4.56,3.31,4.56
ATCTCTAGGTAACCAAGTTCAGTGTATGCCGAAC,1.47,0.771,0.637,0.982,0.429,1.48,0.867,2.85
ATATGTAGGTTACATCCGGGTCATTAAGGCTATG,3.03,3.68,2.19,1.31,3.15,3.75,2.8,2.89
TCTAGTTGGTCACGGAGGTCAAACACGACGGGTA,4.53,5.24,5.02,1.28,5.47,3.78,2.02,3.62
TAGCCTAGGTCAGATCGAGCCAGTATACGCTATA,1.71,2.36,3.3,-0.301,1.23,1.61,-0.233,-0.594
ATACAAAGGTGATCGTGAGGTCGTTGATACTAAC,2.28,3.87,1.85,0.883,2.73,3.66,2.12,2.97
ATCGAAAGGTCGAGGTGAGTGTAGAGAAAGGGAA,2.96,4.37,4.06,0.896,4.28,3.21,0.885,0.854
TCTTGTAGATCAGCAGGTTAAAAAAGCTGGCCAA,0.0977,-0.388,-0.402,0.516,0.184,0.165,-0.53,-0.268
CGTCAAAGTTCAACTAACGTAACGTAAAGCACGC,4.09,5.71,6.79,4.56,4.65,1.97,0.0138,3.38
CGTACAAGGTCATAGGAGGTCAGTGAAGACAGAT,5.45,6.72,7.17,4.16,6.75,5.49,3.23,4.19
CGAACTAGGTCAAGGACAGAGAATCTCCGCACGC,2.93,3.95,4.67,1.52,2.61,2.74,1.79,0.0808
TGTCAAAGTTCAAAGGTACCGTAAGTATCCACAC,4,5.69,5.77,4.44,5.81,2.65,-0.264,4.24
GGAACGAGGGCATGCGAGTTGATAGCATGGCGAT,0.608,1.21,1.6,2.03,0.847,2.7,-0.777,1.97
CCGACTGGGGCATAAGGTAACCATAAGCCAGCCC,0.572,0.385,0.436,-0.779,0.252,1.72,1.34,-0.312
TCAGATAGGTAATACAGGTGAAAGTCGGCATCTA,0.54,0.562,0.364,1.27,1.03,0.795,0.181,0.187

Sequence,PBM binding z-score [1],PBM binding z-score [2],PBM binding z-score [3],PBM binding z-score [4],PBM binding z-score [5],PBM binding z-score [6],PBM binding z-score [7],PBM binding z-score [8]
TCTAGTTGGTCACGGAGGTAACACACGACGGGTA,1.39,1.24,1.7,0.681,1.04,1.12,0.797,0.198
ATCTCGAGGTAAAAGTTCAGTGAATCCCGAGGAT,2.35,2.35,1.86,0.47,2.58,1.99,0.159,0.883
CGAACGAGGGCATGAGTTGAAAGCAAATGCCGAT,0.836,1.52,1.57,2.22,1.19,1.37,-0.313,1.57
CCTATCAGGCCAGGGTCACTCAAGCATTTCGCTT,2.88,3.19,2.62,0.325,3.65,3.19,1.36,1.33
AGGATGAGGTTACCAAAGATCAGGGAAACGCTTG,1.18,1.94,1.65,0.402,2.51,2.67,1.29,0.534
CCGACTGGCGCAAAGGTTACCATACTCAGTACGA,1.81,1.62,0.821,0.55,2.11,1.35,-0.0334,-0.00484
CGAAATAGGTCAGAACAGGACAGTGAAGGATGAT,2.82,3.36,4.15,0.269,2.42,4.13,0.228,0.382
TCAGACAGGTGAAGGAAACTCAGGTACGCAGTCG,0.458,0.429,0.359,1.34,0.487,0.592,0.421,0.426
AGAATGAGGTTTTTAAGATCAGGGAATTGCGGTC,-0.159,-0.0419,-0.355,0.351,0.0313,0.216,-0.0732,-0.068
CCTGCTAGATCATGGTCAGCTAATCTACAGTATG,-0.429,-0.127,0.142,0.516,-0.185,-0.68,-1.23,-0.86
ACTATTAGTTGACTTAGGGCAGCCGATACGACGC,0.54,0.527,0.729,0.712,0.378,0.635,0.246,0.0585
TCGAGTAGGTTATGGGCATTCAGAATGGCGTCGA,-0.0176,-0.0222,-0.106,-0.148,0.459,-0.261,-0.66,-0.437
TAGCCTAGGACAGATCGGGCCAGTATACGCTATA,-0.402,-0.336,0.0371,-1.01,-0.257,0.511,-0.623,-0.922
GCGCCTGGGGCATCAGCAGGTTACCATAACTTAA,0.912,0.748,0.657,-0.312,0.179,0.955,-0.0466,-0.553
CCTACTGGGCCAAAGGTTATTGATTCCAATGCTC,1.57,2.07,0.739,0.31,2.12,1.13,-0.123,0.0494
CGTCAAAGTTCAACTAAAGTAACGTAAAGCACGC,4.13,5.9,6.97,4.67,5.02,2.61,0.0523,3.56
TGAATGAGGTTATAAGATCAGGGCACGTTGCAAA,1.02,1.74,1.28,0.591,2.05,2.4,0.785,0.892
ATCTCTAGGTAAAGTTCAGTGAAAGATCGATAGA,2.65,2.18,2.77,1.72,1.42,1.24,0.317,2.53
CGTCAAAGTTCAACTAAGGTAACGTAGAGCACGC,4.06,6.15,6.74,4.65,5.34,5.11,1.86,3.92
